This note sets out measurements from PubChem BioAssay (NCI).

Assay [1] in a line: NCI Yeast Anticancer Drug Screen. Data for the rad50 strain (AID 155).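 Also: 0% = growth of vehicle-only cultures of the same strain.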 The settings on record: S. cerevisiae rad50 strain growth inhibition, hits give high values. Summed up: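 DNA repair mutant yeast, compound exposure, growth read-out; inhibition is taken relative to vehicle.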
Assay [2] is described as follows: NCI Yeast Anticancer Drug Screen. Data for the mec2-1 strain (AID 157). The settings on record: S. cerevisiae mec2-1 strain, hits give high values. An outline of the steps: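 Growth inhibition is read against vehicle-treated controls after compound exposure of the mec2-1 yeast strain, which is defective in DNA damage repair or cell cycle control.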
The nature of assay [3]: NCI Yeast Anticancer Drug Screen. Data for the sgs1 mgt1 strain (AID 161).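 Also: 0% = growth of cultures given vehicle only.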 The conditions noted are these: S. cerevisiae sgs1 mgt1 strain, hits give high values. An outline of the steps: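 Yeast cells carrying a defined DNA-repair defect were exposed to test compounds. Growth inhibition was measured relative to vehicle-treated controls.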
Assay [4] can be described thus: NCI Yeast Anticancer Drug Screen. Data for the cln2 rad14 strain (AID 165).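 Also: 0% = growth equal to vehicle treated cultures.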 The conditions noted are these: S. cerevisiae cln2 rad14 strain, hits give high values. An outline of the steps:
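Growth inhibition, relative to vehicle-treated controls, is the read-out. The test organism is a yeast strain with defined genetic alterations, cln2 rad14.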

Assay [5] is described as follows: NCI Yeast Anticancer Drug Screen. Data for the bub3 strain (AID 167). The conditions noted are these: S. cerevisiae bub3 mutant strain, hits give high values. An outline of the steps:
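In this screen, a yeast mutant lacking normal mitotic checkpoint function is challenged with compound. Relative growth versus vehicle gives the inhibition value.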

Assay [6] in a line: NCI Yeast Anticancer Drug Screen. Data for the mlh1 rad18 strain (AID 175). The settings on record: S. cerevisiae mlh1 rad18 strain growth inhibition, hits give high values. Summed up:
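Cells of a genetically altered yeast strain, deficient in DNA damage repair, were treated with compound. Their growth was then compared with that of vehicle-treated cultures to give inhibition.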

Setting [7] is: at 5.0 µM (retest, dose inferred, filed as 0.5).
Setting [8] is: at 50.0 µM (retest, dose inferred, filed as 5.0).

Structures are written as SMILES. The panel holds about 79,000 compounds, 15% with a hit somewhere; the sample as a whole holds those more often. Values without a mark were called inactive. The source made the active and inactive calls. Rule as the data show it: active = growth inhibition above about 70%; inactive = the rest.

As for `CC(C)C(O)C(C)C`, the growth inhibition in assay [1] (setting [7]) was 5%; in assay [1] (setting [8]), 1%; in assay [1] (at 50.0 µM), 83% (active); in assay [2] (setting [7]) it was 0%; in assay [2] (setting [8]) it was -3%; in assay [2] (at 50.0 µM) it was -2.45%. In addition, the growth inhibition in assay [3] (setting [7]) was -1%; in assay [3] (setting [8]), 0%; in assay [3] (at 50.0 µM), 4.95%; in assay [4] (setting [7]) it was 4%; in assay [4] (setting [8]), -1%; in assay [4] (at 50.0 µM) it was 17.1%. Besides, the growth inhibition in assay [5] (setting [7]) was 1%; in assay [5] (setting [8]), -7%; in assay [5] (at 50.0 µM) it was 13.7%; in assay [6] (setting [7]), 4%; in assay [6] (setting [8]) it was 2%; in assay [6] (at 50.0 µM) it was 49.5%.

For the compound `O=S(=O)(Sc1ccccc1)c1ccccc1`, the growth inhibition in assay [1] (setting [7]) was 13%; in assay [1] (setting [8]), 98% (active); in assay [1] (at 50.0 µM), 79% (active); in assay [2] (setting [7]) it was 11%; in assay [2] (setting [8]), 99% (active); in assay [2] (at 50.0 µM), 99.1% (active). The growth inhibition in assay [3] (setting [7]) is 16%; in assay [3] (setting [8]) it was 99% (active); in assay [3] (at 50.0 µM), 99.3% (active); in assay [4] (setting [7]), 5%; in assay [4] (setting [8]), 99% (active); in assay [4] (at 50.0 µM) it was 97% (active). For the same compound, the growth inhibition in assay [5] (setting [7]) is 16%; in assay [5] (setting [8]), 99% (active); in assay [5] (at 50.0 µM), 97.3% (active); in assay [6] (setting [7]) it was 20%; in assay [6] (setting [8]) it was 99% (active); in assay [6] (at 50.0 µM), 99% (active).

For the compound `C[C@@]12C[C@@H](Br)[C@H](Br)C[C@]1(C)O2`, the growth inhibition in assay [1] (setting [7]) is 0%; in assay [1] (setting [8]) it was 16%; in assay [1] (at 50.0 µM), 94.5% (active); in assay [2] (setting [7]), -1%; in assay [2] (setting [8]) it was 8%; in assay [2] (at 50.0 µM), 98.7% (active). The growth inhibition is 0% in assay [3] (setting [7]); 15% in assay [3] (setting [8]); 98.1% (active) in assay [3] (at 50.0 µM); -2% in assay [4] (setting [7]); 2% in assay [4] (setting [8]); 64.5% in assay [4] (at 50.0 µM). Further, the growth inhibition in assay [5] (setting [7]) was -6%; in assay [5] (setting [8]) it was 0%; in assay [5] (at 50.0 µM) it was 55%; in assay [6] (setting [7]), -1%; in assay [6] (setting [8]), 6%; in assay [6] (at 50.0 µM), 93.2% (active).

In the case of `CCCc1cc2c(cc1O)CC[C@@H]1[C@@H]2CC[C@]2(C)[C@@H](O)CC[C@@H]12`, the growth inhibition in assay [1] (setting [7]) was -25%; in assay [1] (setting [8]), 96% (active); in assay [1] (at 50.0 µM) it was 86.5% (active); in assay [2] (setting [7]) it was -30%; in assay [2] (setting [8]), 96% (active); in assay [2] (at 50.0 µM), 85.8% (active). For the same compound, the growth inhibition was -30% in assay [3] (setting [7]); 98% (active) in assay [3] (setting [8]); 84.5% (active) in assay [3] (at 50.0 µM); -4% in assay [4] (setting [7]); 77% (active) in assay [4] (setting [8]); 88.5% (active) in assay [4] (at 50.0 µM). The growth inhibition is -33% in assay [5] (setting [7]); 97% (active) in assay [5] (setting [8]); 87.6% (active) in assay [5] (at 50.0 µM); -46% in assay [6] (setting [7]); 96% (active) in assay [6] (setting [8]); 80.7% (active) in assay [6] (at 50.0 µM).

Turning to `Cc1sc(Cc2ccccc2)nc1-c1ccc(N=Cc2ccc(N(CCOS(C)(=O)=O)CCOS(C)(=O)=O)cc2)cc1`, the growth inhibition in assay [1] (setting [7]) is 53%; in assay [1] (setting [8]) it was 95% (active); in assay [1] (at 50.0 µM), 94% (active); in assay [2] (setting [7]), -10%; in assay [2] (setting [8]) it was 97% (active); in assay [2] (at 50.0 µM) it was 97.8% (active). Moreover, the growth inhibition was 32% in assay [3] (setting [7]); 95% (active) in assay [3] (setting [8]); 96.5% (active) in assay [3] (at 50.0 µM); 38% in assay [4] (setting [7]); 95% (active) in assay [4] (setting [8]); 93.8% (active) in assay [4] (at 50.0 µM). Besides, the growth inhibition in assay [5] (setting [7]) was 1%; in assay [5] (setting [8]), 94% (active); in assay [5] (at 50.0 µM), 91.3% (active); in assay [6] (setting [7]) it was 82% (active); in assay [6] (setting [8]), 95% (active); in assay [6] (at 50.0 µM), 96.5% (active).

With `Nc1ccc2c(c1)S(=O)(=O)c1cc(O)ccc1O2`, the growth inhibition in assay [1] (setting [7]) was 23%; in assay [1] (setting [8]) it was 18%; in assay [1] (at 50.0 µM) it was 32.9%; in assay [2] (setting [7]) it was 10%; in assay [2] (setting [8]) it was 20%; in assay [2] (at 50.0 µM), -26.8%. Besides, the growth inhibition is 13% in assay [3] (setting [7]); 25% in assay [3] (setting [8]); -22.6% in assay [3] (at 50.0 µM); 11% in assay [4] (setting [7]); 24% in assay [4] (setting [8]); -4.55% in assay [4] (at 50.0 µM). The growth inhibition in assay [5] (setting [7]) is 21%; in assay [5] (setting [8]), 28%; in assay [5] (at 50.0 µM) it was -15.2%; in assay [6] (setting [7]) it was 8%; in assay [6] (setting [8]), 5%; in assay [6] (at 50.0 µM), -71%.

For the compound `CCCCCN1C(=O)CC(C(=O)OCC)=C1C`, the growth inhibition was 3% in assay [1] (setting [7]); -14% in assay [1] (setting [8]); -12% in assay [1] (at 50.0 µM); -3% in assay [2] (setting [7]); -8% in assay [2] (setting [8]); -17.2% in assay [2] (at 50.0 µM). Further, the growth inhibition is -4% in assay [3] (setting [7]); -14% in assay [3] (setting [8]); -23.9% in assay [3] (at 50.0 µM); -9% in assay [4] (setting [7]); 1% in assay [4] (setting [8]); 76.5% (active) in assay [4] (at 50.0 µM). The growth inhibition in assay [5] (setting [7]) is -3%; in assay [5] (setting [8]) it was 3%; in assay [5] (at 50.0 µM), 30.3%; in assay [6] (setting [7]) it was 1%; in assay [6] (setting [8]), -10%; in assay [6] (at 50.0 µM) it was 9.1%.

For `COc1ccc2nc3c([N+](=O)[O-])ccc(NCCCN(C)C)c3c(N)c2c1`, the growth inhibition in assay [1] (setting [7]) is 6%; in assay [1] (setting [8]), 86% (active); in assay [1] (at 50.0 µM), 90.3% (active); in assay [2] (setting [7]), 9%; in assay [2] (setting [8]), 70% (active); in assay [2] (at 50.0 µM) it was 85.7% (active). The growth inhibition was 24% in assay [3] (setting [7]); 75% (active) in assay [3] (setting [8]); 92.5% (active) in assay [3] (at 50.0 µM); 16% in assay [4] (setting [7]); 50% in assay [4] (setting [8]); 34.5% in assay [4] (at 50.0 µM). Moreover, the growth inhibition was -22% in assay [5] (setting [7]); 85% (active) in assay [5] (setting [8]); 44.5% in assay [5] (at 50.0 µM); -14% in assay [6] (setting [7]); 95% (active) in assay [6] (setting [8]); 88.6% (active) in assay [6] (at 50.0 µM).

As for `CC(C)CC(NC(=O)SCc1ccccc1)C(=O)O` (configuration not stated), the growth inhibition in assay [1] (setting [7]) was -2%; in assay [1] (setting [8]), 35%; in assay [1] (at 50.0 µM) it was 3.35%; in assay [2] (setting [7]) it was -12%; in assay [2] (setting [8]), -5%; in assay [2] (at 50.0 µM), 1.6%. Besides, the growth inhibition was -1% in assay [3] (setting [7]); -1% in assay [3] (setting [8]); 3% in assay [3] (at 50.0 µM); 5% in assay [4] (setting [7]); 8% in assay [4] (setting [8]); 15.4% in assay [4] (at 50.0 µM). The growth inhibition is 2% in assay [5] (setting [7]); 1% in assay [5] (setting [8]); -5.95% in assay [5] (at 50.0 µM); 3% in assay [6] (setting [7]); 24% in assay [6] (setting [8]); 14.8% in assay [6] (at 50.0 µM).
